Compound activity as filed in PubChem.
The full list was thinned out, with hits kept by preference.
CD40_NFkB_inh = CD40 pathway inhibition in BL2 cells; BL2 NF-kB luciferase reporter, CD40L-induced, 4 h; inhibition, % at 10 µM; actives 0.94% (n = 83,000); AID 1053188;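 active = mean inhibition of at least 50% with a set share of replicates also reaching that level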;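 note: 0% = neutral control wells and 100% = IKK inhibitor VII at 50 µM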
Active calls of the source: *; [ ] = dose if it differs, or a comment.

SMILES CD40_NFkB_inh
COc1cccc(-c2ccc3c(c2)[C@@H]2[C@@H](CCN2S(=O)(=O)c2ccccc2F)[C@H](CO)N3C)c1 6[25_µM]
CCOC(=O)N(C)C[C@H]1OCc2cn(nn2)CCCC(=O)N([C@H](C)CO)C[C@H]1C 3
CO[C@@H]1CN(C)C(=O)c2ccc(NS(C)(=O)=O)cc2OC[C@H](C)N(C(=O)C2CCCC2)C[C@H]1C -17
CC(C)NC(=O)Nc1cccc2c1O[C@H](CN(C)C)[C@H](C)CN(C)C2=O -1
O=C(NC1CCCC1)c1cc2nc(-c3ccccc3)cc(-c3ccccc3)n2n1 9
O=C(Nc1cc(F)ccc1F)N[C@@H]1CC[C@H](CC(=O)N2CCc3ccccc3C2)O[C@@H]1CO 12[25_µM]
Cc1noc(C)c1S(=O)(=O)N(C)C[C@H]1OCc2ccccc2-c2c(n(C)c3ccccc23)C(=O)N([C@@H](C)CO)C[C@H]1C 65*[25_µM]
COc1ccc2c3c([nH]c2c1)[C@@H](CO)N(C(=O)Nc1ccc(F)cc1)CC31CN(Cc2cc(F)ccc2F)C1 40[25_µM]
CN1C(=O)c2cc(NS(=O)(=O)CC(F)(F)F)ccc2OC[C@H]2O[C@@H](CC(=O)Nc3cccc(F)c3)CC[C@@H]21 2[25_µM]
Cc1ccc(C(=O)NCCN(C)C)c(C)c1 5
CN1C(=O)c2cc(NC(=O)C3CC3)ccc2OC[C@@H]2O[C@@H](CC(=O)O)CC[C@H]21 14
COc1ccccc1N(CC(=O)N(CC(C)C)CC(C)C)S(=O)(=O)c1cccs1 14
COC(=O)c1ccc(CSc2nnnn2C)o1 6
Cc1ccc2nc(C(F)(F)F)c(C#N)c(N)c2c1 108*
COCCNC(=O)C[C@@H]1CC[C@@H]2[C@H](COC[C@@H](O)CN2C(=O)c2cc(Cl)cc(Cl)c2)O1 -2[25_µM]
COc1cc(OC)c(OC)cc1/C=C/c1ccnc2ccccc12 -1
C[C@H]1CN([C@@H](C)CO)C(=O)c2cccc(NC(=O)C3CCOCC3)c2O[C@@H]1CN(C)Cc1ccncc1 -6[25_µM]
CN1CCN(C(=O)C[C@H]2CC[C@H]3[C@@H](COC[C@H](O)CN3C(=O)Nc3ccc4c(c3)OCO4)O2)CC1 -39[25_µM]
CCC(=O)N1C[C@H](O)COC[C@H]2O[C@@H](CC(=O)NCc3ccc(Oc4ccccc4)cc3)CC[C@@H]21 2[25_µM]
Cc1cccc(NC(=O)COc2ccc3c(c2)CCC3)n1 -47
CN(CC(=O)N1CCCCC1)S(=O)(=O)c1ccc(Cl)cc1 -8
CO[C@H]1CN(C)C(=O)c2cccc(C#N)c2OCC[C@@H]2CC[C@H](OC)[C@@H](CN(C)C(=O)[C@H]1C)O2 1[25_µM]
C[C@@H]1CN([C@H](C)CO)C(=O)Cc2cc(NS(=O)(=O)c3ccc(F)cc3)ccc2O[C@H]1CN(C)Cc1ccc(C(F)(F)F)cc1 56*
